From the supplement of paper PMC8728848
This is one part of a sample in which the strongest signals are shown more often than they occur.

Assays:
Assay in all cases: glycan array binding signal (z-score within array); higher = stronger binding
Settings in all cases: glycan notation: IUPAC condensed, linker removed
[1] = molecular target: Neu5Ac(a2-3)Gal(b1-4)GlcNAc(b1-2)[Neu5Ac(a2-3)Gal(b1-4)GlcNAc(b1-4)]Man(a1-3)[GlcNAc(b1-4)][Neu5Ac(a2-3)Gal(b1-4)GlcNAc(b1-2)[Neu5Ac(a2-3)Gal(b1-4)GlcNAc(b1-6)]Man(a1-6)]Man(b1-4)GlcNAc(b1-4)GlcNAc
Outline: (§1)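 From the Consortium for Functional Glycomics database, 3228 arrays were curated, keeping only those whose protein sequence was available. Binding is given as a within-array Z-score averaged across arrays sharing a protein sequence and across linkers. Negative Z-scores can be read as non-binding.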

[2] = molecular target: Neu5Ac(a2-3)Gal(b1-4)[Fuc(a1-3)]GlcNAc(b1-6)[Gal(b1-3)]GalNAc
Outline: as §1

[3] = molecular target: Neu5Ac(a2-3)[GalNAc(b1-4)]Gal(b1-4)GlcNAc(b1-3)GalNAc
Outline: as §1

[4] = molecular target: Neu5Ac(a2-6)Gal(b1-4)GlcNAc(b1-2)Man(a1-3)Man(b1-4)GlcNAc(b1-4)GlcNAc
Outline: as §1

[5] = molecular target: Neu5Ac(a2-6)Gal(b1-4)GlcNAc(b1-3)[Neu5Ac(a2-6)Gal(b1-4)GlcNAc(b1-6)]GalNAc
Outline: as §1

[6] = molecular target: Neu5Ac(a2-8)Neu5Gc(a2-3)Gal(b1-4)GlcNAc
Outline: as §1

[7] = molecular target: Neu5Ac9Ac(a2-3)Gal(b1-4)GlcNAc
Outline: as §1

B1: PX9961J-bvu-499-24-499 (Bacteroides vulgatus) (protein)
chain: LNTDPSTAVPSDDAIKNIDDAQVALNGIYRLASAHSYYGDNYLYYADCRGEDVQARINKGAGRRVSPYYFFDVTADDNFNITLVWNQPYKVIHQANSLIEKLDAGNAGNARPEEVARIKSEALAMRGLALFDLTRLFGMPYTLDNGASLGVPIEIQTTLEDHAPERNTVAQCYEQVLKDLNDALGGLTKEKHDAYMNYWSVKALLSRVYLYMNDNENALKCAEEVINDNGGIYRLFTHDEYPSVWGKDFNSESLFEFYFTMSEPSGGSGGEGAPMVYADNVKDWNNLILTKAYLDLLNEDPEDVRHVFPHLPENAVADTLPVAAKGQPKYLIKYPGKSGSVTDAVSTVNPQDNDLCILRLSEVYLNAAEAAFKIGNTEKALTYLNAIVTRANPAKSVTSADLSLERILKERRKELVGEGHAFFDYMRNGKSVDRSGGWHLTMPEDARVIAPSDPRVALPIPQTEIDANPNIVQNPR
**Q.** How did the “glycan array binding signal (z-score)” value [1] turn out when B1 was run?
**A.** -0.208

**Q.** What about the “glycan array binding signal (z-score)” value [2] of the same binder?
**A.** -0.279

**Q.** And the “glycan array binding signal (z-score)” value [3]?
**A.** -0.342

**Q.** And the “glycan array binding signal (z-score)” value [4]?
**A.** 0.368

**Q.** What about the “glycan array binding signal (z-score)” value [5] of the same binder?
**A.** -0.732

**Q.** What about the “glycan array binding signal (z-score)” value [6] of the same binder?
**A.** 19

**Q.** And the “glycan array binding signal (z-score)” value [7]?
**A.** -0.319
